Measurements: PubChem BioAssay (NCI)
This is part of a sample that, as a whole, favours compounds with a hit. Of some 83,000 tested, about 20% had one in any assay.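 Each cell line was grown in a 96-well plate and treated with one concentration of compound for 48 hours. Values below 10 were considered active.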 Calls of active or inactive are those of the source.

Assays:
Experiment in all cases: NCI-60 one-dose screen, 48 h (100 = growth as untreated, 0 = no growth, -100 = all killed)
Conditions in all cases: 10 µM unless noted
[1] = tested on: SK-MEL-2 melanoma
[2] = tested on: EKVX NSCLC
[3] = tested on: SN12C renal
[4] = tested on: UO-31 renal
[5] = tested on: TK-10 renal
[6] = tested on: ACHN renal
[7] = tested on: CAKI-1 renal
[8] = tested on: A498 renal
[9] = tested on: CCRF-CEM leukemia
[10] = tested on: MOLT-4 leukemia

Measured: growth

CCc1ccccc1-n1c(-c2ccc(OC)cc2)cc(-c2ccc(OC)cc2)c(C#N)c1=O
inactive: [1] 90.2% | [2] 94.1% | [3] 89.8% | [4] 88.3% | [5] 97.2% | [6] 61.6% | [7] 77.9% | [8] 69.5% | [9] 127% | [10] 133%

Cc1[nH]c(=O)[nH]c(=O)c1Br
inactive: [1] 148% | [2] 106% | [3] 98% | [4] 105% | [5] 114% | [6] 104% | [7] 92.9% | [8] 103% | [9] 107% | [10] 94%

NS(=O)(=O)c1ccccc1NC(=O)Nc1nc2ccccc2s1
inactive: [1] 102% | [2] 85.6% | [3] 98.3% | [4] 84.1% | [5] 153% | [6] 99.4% | [7] 89.7% | [8] 97.6% | [9] 99.2% | [10] 102%

CCCNc1nc2ccccc2c2c1S(=O)(=O)c1ccc(Cl)cc1C2=O
inactive: [2] 25.8% | [4] 10.9% | [5] 17.3% | [6] 10.7% | [7] 18.2% | [8] 31.1%
active: [1] 8.94% | [3] -1.38% | [9] -5.94% | [10] 4.02%

Nc1n[nH]c2ccc([C@H]3[C@@H]4C5CCC(C5)[C@@H]4c4c(ccc5[nH]ncc45)N3S(=O)(=O)C3CC3)cc12 (stereo not given in full)
active: [8] -29.2%
inactive: [1] 53.2% | [2] 29.8% | [3] 29.1% | [4] 43% | [5] 61.7% | [6] 18.5% | [7] 26.2% | [9] 16.2% | [10] 19%

O=C1Nc2ccccc2/C1=C/c1nc2ccccc2c(=O)[nH]1
inactive: [1] 103% | [2] 80.6% | [3] 89.5% | [4] 64.4% | [5] 181% | [6] 91.9% | [7] 84.2% | [8] 102% | [9] 55.8% | [10] 86%

CCOC(=O)C#Cc1c(C(=O)OCC)nnn1Cc1ccc([N+](=O)[O-])cc1
inactive: [1] 109% | [2] 106% | [3] 58.6% | [8] 107% | [10] 14.9%
active: [4] 4.18% | [5] -10.9% | [6] -53.6% | [7] -52% | [9] -21.3%

CC(=O)N1N=C(c2ccc(C(F)(F)F)c(F)c2)CC1c1[nH]c(C)c(C(=O)NCC(F)(F)F)c1C (stereo not given)
inactive: [1] 106% | [2] 88.4% | [3] 50.1% | [4] 26% | [5] 68.5% | [6] 18.7% | [7] 58.7% | [8] 54.9% | [9] 90% | [10] 82.6%

Cc1c[n+](Cc2ccc3ccccc3c2)cn1Cc1ccc2ccccc2c1
active: [1] -48.5% | [3] 7.56% | [5] -4.54% | [9] 3.95% | [10] -3.59%
inactive: [2] 38.1% | [4] 77.6% | [6] 89.5% | [7] 94% | [8] 50.1%

Cc1csc(Nc2nc(-c3ccccn3)nc(C(Cl)(Cl)Cl)n2)n1
inactive: [1] 95.8% | [2] 95.1% | [3] 97.9% | [4] 84.3% | [5] 94.8% | [6] 79.7% | [7] 82.2% | [8] 90.7% | [9] 59.2% | [10] 67.9%

CCCc1c(OC(=O)c2ccccc2)nc2[nH]c(=O)sc2c1C
inactive: [1] 107% | [2] 97.9% | [3] 92% | [4] 82.3% | [5] 96.1% | [6] 107% | [7] 95.6% | [8] 108% | [9] 103% | [10] 104%

CN(/C(N)=N/N=C/c1c2ccccc2cc2ccccc12)C1CCCCC1
inactive: [1] 85.8% | [2] 50.5% | [3] 54.7% | [4] 33.5% | [5] 59.3% | [6] 52.7% | [7] 46.5% | [8] 50.3% | [9] 29.1% | [10] 14.2%

c1ccc(Cn2cc3c(c2)-c2oncc2CC3)cc1
inactive: [1] 53.9% | [2] 41.4% | [3] 47.8% | [4] 41.6% | [5] 77.1% | [6] 56.7% | [7] 47% | [8] 44.6% | [10] 53.6%
active: [9] 6.94%

Cn1cc(-c2csc(-c3c[nH]c4ccccc34)n2)c2cnccc21
active: [2] 7.91% | [4] -64.4% | [6] -4.48% | [7] -1.8% | [9] -8.15% | [10] -5.2%
inactive: [1] 96.2% | [3] 43.5% | [5] 55.4% | [8] 77.1%

O=C(/C=C/c1ccccc1)Nc1ncc(Cc2ccccc2Cl)s1
active: [8] -6.96%
inactive: [1] 25.7% | [2] 38.2% | [3] 37.2% | [4] 39.2% | [5] 44.6% | [6] 33.3% | [7] 26.2% | [9] 15.9% | [10] 34.2%

CC(=O)Oc1ccc(/C(=C(\C)c2ccc(Cl)cc2)c2ccc(OCCN3CCCCC3)cc2)cc1
inactive: [1] 58.4% | [2] 62.7% | [3] 64.6% | [4] 47.7% | [5] 68.4% | [6] 58.3% | [7] 74.9% | [8] 57.5% | [9] 17.5%
active: [10] -8.3%

Cn1cc(C(=O)c2nc(-c3c[nH]c4ccccc34)no2)c2cc(F)ccc21
inactive: [1] 26.9% | [2] 57.5% | [3] 59.5% | [4] 42.4% | [5] 57.6% | [6] 49.6% | [7] 32.9% | [8] 25.3% | [9] 23.9% | [10] 38.9%

CCOC(=O)[C@@H]1CSC(CC)=C(C(=O)O)N1
active: [9] -12.6% | [10] -5.82%
inactive: [1] 111% | [2] 105% | [3] 98.4% | [4] 85.1% | [5] 110% | [6] 97.6% | [7] 97.1% | [8] 108%

Cc1ccc2c(n1)C(=O)C(Br)=C(CC(C)C)C2=O
inactive: [1] 110% | [2] 104% | [3] 98.8% | [4] 87.2% | [5] 115% | [6] 68.6% | [7] 92.7% | [8] 106% | [9] 24.2% | [10] 19.5%

O=C(/C=C/c1cccs1)Nc1ncc(Cc2ccccc2F)s1
inactive: [1] 46.5% | [2] 26.1% | [3] 41.3% | [4] 36.2% | [5] 49.6% | [6] 31.5% | [7] 23% | [9] 14.4% | [10] 26%
active: [8] 4.45%

CC(=O)/C(=C\c1c(-c2ccccc2)[nH]c2ccccc12)S(C)(=O)=O
inactive: [1] 59.9% | [2] 50.4% | [3] 33.4% | [4] 51% | [5] 42.7% | [6] 50.2% | [7] 45.6% | [8] 31.9%
active: [9] 1.75% | [10] -13.5%

CSc1nc(N)c(NS(=O)(=O)c2ccc(C(C)=O)cc2)c(=O)[nH]1
inactive: [1] 100% | [2] 97.2% | [3] 101% | [4] 100% | [5] 119% | [6] 108% | [7] 90.1% | [8] 105% | [9] 109% | [10] 112%

CCn1cc(C(=O)O)c(=O)c2cc(F)c(N3CCN(CC(=O)Nc4ccc(S(=O)(=O)Nc5nccc(C)n5)cc4)C(C)C3)c(F)c21 (stereo not given)
inactive: [1] 119% | [2] 111% | [3] 98% | [4] 83.3% | [5] 129% | [6] 102% | [7] 88.6% | [8] 111% | [9] 102% | [10] 123%

CC(=O)c1c(C)nc2ccccc2c1/C=C/c1ccc(F)cc1
inactive: [1] 93.3% | [2] 75.5% | [3] 93.3% | [4] 67.6% | [5] 91.8% | [6] 85.4% | [7] 75.7% | [8] 84.6% | [9] 82% | [10] 84.1%

NC(=O)c1cc(I)ccc1NC(=O)/C=C/c1ccccc1
active: [1] -31.7% | [8] -14.9% | [10] 4.56%
inactive: [2] 36.1% | [3] 31.5% | [4] 28.1% | [5] 60.8% | [6] 38.2% | [7] 25.6% | [9] 11.9%
